Test results reported in PubChem BioAssay.

Tests used:
[1] = tested on: Botulinum neurotoxin type F light chain protease (Clostridium botulinum); test: Botulinum neurotoxin type F light chain protease inhibition, multiplex microsphere flow cytometry, validation set (AID 588459); conditions: multiplex microsphere protease substrate cleavage assay, at 10 µM, hits give high values
[2] = biological target: Botulinum neurotoxin type A (Clostridium botulinum) (UniProt P0DPI0); test: BoNT/A light chain protease inhibitors, biochemical, multiplex microsphere flow cytometry, validation set (AID 588460); conditions: at 10 µM, hits give high values
[3] = biological target: Lethal factor (Bacillus anthracis) (UniProt P15917); test: Lethal factor protease inhibitors, Bacillus anthracis, multiplex microsphere cleavage assay, validation set (AID 588461); conditions: flow cytometry, at 10 µM, hits give high values

Measured: inhibition

Sequence of Botulinum neurotoxin type A (Clostridium botulinum) (P0DPI0 whole entry, looked up): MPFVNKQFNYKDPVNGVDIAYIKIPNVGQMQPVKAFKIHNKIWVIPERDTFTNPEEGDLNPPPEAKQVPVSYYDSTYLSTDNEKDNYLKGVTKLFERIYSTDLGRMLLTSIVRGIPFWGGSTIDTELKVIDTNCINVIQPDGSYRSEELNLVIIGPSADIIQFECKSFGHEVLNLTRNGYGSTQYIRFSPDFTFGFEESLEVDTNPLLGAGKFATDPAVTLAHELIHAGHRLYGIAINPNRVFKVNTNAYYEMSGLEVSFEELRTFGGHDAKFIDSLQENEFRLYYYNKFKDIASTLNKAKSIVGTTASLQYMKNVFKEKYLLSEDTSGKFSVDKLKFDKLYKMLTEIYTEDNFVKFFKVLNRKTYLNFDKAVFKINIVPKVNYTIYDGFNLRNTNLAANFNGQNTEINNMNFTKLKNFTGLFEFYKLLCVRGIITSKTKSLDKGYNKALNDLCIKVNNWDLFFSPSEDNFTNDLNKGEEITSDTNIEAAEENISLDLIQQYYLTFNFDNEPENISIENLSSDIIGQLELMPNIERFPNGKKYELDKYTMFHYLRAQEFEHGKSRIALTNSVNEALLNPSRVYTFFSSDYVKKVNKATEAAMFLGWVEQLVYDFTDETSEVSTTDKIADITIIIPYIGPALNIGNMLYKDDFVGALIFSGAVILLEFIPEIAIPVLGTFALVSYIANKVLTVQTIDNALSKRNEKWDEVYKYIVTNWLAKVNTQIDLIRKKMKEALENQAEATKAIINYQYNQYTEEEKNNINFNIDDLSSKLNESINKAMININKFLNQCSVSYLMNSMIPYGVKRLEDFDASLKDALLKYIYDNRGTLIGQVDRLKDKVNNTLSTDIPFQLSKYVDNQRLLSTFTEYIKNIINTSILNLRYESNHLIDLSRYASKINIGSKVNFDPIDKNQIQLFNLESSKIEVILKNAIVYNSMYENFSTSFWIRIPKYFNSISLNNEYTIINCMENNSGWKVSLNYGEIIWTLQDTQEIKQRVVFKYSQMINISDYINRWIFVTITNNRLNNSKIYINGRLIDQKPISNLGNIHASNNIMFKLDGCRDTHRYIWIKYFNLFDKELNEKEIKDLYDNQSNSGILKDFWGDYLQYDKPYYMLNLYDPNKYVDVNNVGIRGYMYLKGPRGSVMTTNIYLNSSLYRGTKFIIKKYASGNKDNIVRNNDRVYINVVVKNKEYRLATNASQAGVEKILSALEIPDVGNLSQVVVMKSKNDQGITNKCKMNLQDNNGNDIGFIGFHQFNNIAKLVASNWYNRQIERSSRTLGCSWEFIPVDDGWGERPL
Sequence of Lethal factor (Bacillus anthracis) (P15917 whole entry, looked up): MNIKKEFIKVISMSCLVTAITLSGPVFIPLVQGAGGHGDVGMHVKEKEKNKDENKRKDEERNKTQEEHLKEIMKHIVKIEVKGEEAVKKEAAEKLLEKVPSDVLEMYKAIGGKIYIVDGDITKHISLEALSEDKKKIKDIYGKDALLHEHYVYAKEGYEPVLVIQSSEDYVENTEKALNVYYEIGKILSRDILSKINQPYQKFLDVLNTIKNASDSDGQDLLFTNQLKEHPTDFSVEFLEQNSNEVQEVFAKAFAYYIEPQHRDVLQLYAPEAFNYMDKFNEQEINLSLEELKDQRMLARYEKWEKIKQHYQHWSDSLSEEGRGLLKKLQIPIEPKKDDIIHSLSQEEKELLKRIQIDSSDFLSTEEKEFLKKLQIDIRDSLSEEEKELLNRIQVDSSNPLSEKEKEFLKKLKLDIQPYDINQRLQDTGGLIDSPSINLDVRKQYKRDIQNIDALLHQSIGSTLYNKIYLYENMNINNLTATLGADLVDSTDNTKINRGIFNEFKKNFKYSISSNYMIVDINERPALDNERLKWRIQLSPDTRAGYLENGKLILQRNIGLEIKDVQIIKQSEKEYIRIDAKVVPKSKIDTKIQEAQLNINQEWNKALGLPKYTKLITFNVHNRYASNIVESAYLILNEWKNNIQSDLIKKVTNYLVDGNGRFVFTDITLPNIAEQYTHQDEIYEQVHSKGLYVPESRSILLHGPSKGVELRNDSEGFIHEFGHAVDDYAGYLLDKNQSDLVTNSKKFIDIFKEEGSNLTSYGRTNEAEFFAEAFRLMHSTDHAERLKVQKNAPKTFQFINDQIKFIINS

Cc1ccc(CN2CCN(Cc3cn[nH]c3C3CCCCC3)CC2CCO)cc1 (stereo not drawn)
inactive: [1] -1.3% | [2] -0.4% | [3] -2.1%

Cc1nc2c(c3c1[nH]c1ccccc13)C(=O)CC(C)(C)C2
inactive: [1] 2.1% | [2] 0.3% | [3] 6%

CC(O)Cn1cnc2c1c(=O)n(C)c(=O)n2C (stereo not drawn)
inactive: [1] -1.4% | [2] -0.5% | [3] -3.2%

CC(=O)c1c(C)[nH]c(C(=O)OCc2ccccc2)c1C
inactive: [1] 2.9% | [2] 0.8% | [3] -6.6%

C=C(C)COc1ccc(-c2nc(N)ncc2-c2ccc(OC)cc2)c(O)c1
inactive: [1] 2.8% | [2] 1.4% | [3] -5.3%

CCOC(=O)COc1ccc2c(=O)c(-c3ccccc3)coc2c1
inactive: [1] -1.6% | [2] 1.3% | [3] 1%

COc1ccc2c(c1OC)C(=O)N1C2SC[C@H]1C(=O)NC1CC(C)(C)NC(C)(C)C1 (stereo partly drawn)
inactive: [1] 3.2% | [2] -0.5% | [3] -2.4%

COc1c2ccoc2nc2c(OC)cccc12
inactive: [1] -3.7% | [2] 0.1% | [3] 3%

CC(=O)[C@@]1(O)CC[C@H]2[C@@H]3C[C@H](C)C4=CC(=O)C=C[C@]4(C)[C@@]3(F)[C@@H](O)C[C@@]21C
inactive: [1] -1.5% | [2] -1.1% | [3] 5.2%

CCOC(=O)C1=C(N)Oc2c(oc(CO)cc2=O)C1c1ccc(F)c(F)c1 (stereo not drawn)
inactive: [1] 2.1% | [2] 0.3% | [3] -2.3%

COc1cc(C=NCC2OCCc3ccccc32)cc(OC)c1 (stereo not drawn)
inactive: [1] 5.8% | [2] 0.3% | [3] 3.3%

CC[N+]1(C)CC2CCC(C)(C1)C2(C)C (stereo not drawn)
inactive: [1] 1.1% | [2] -0.5% | [3] 11.8%

C[C@@H]1C[C@H]2[C@@H]3CCC4=CC(=O)C=C[C@]4(C)[C@@]3(F)[C@@H](O)C[C@]2(C)[C@@]1(O)C(=O)COP(=O)(O)O
inactive: [1] 2.6% | [2] 0.2% | [3] 0.9%

COc1cc2c(cc1OC)C(Cc1ccc(O)cc1)N(C)CC2 (stereo not drawn)
inactive: [1] 2.2% | [2] 0% | [3] -0.9%

COc1ccccc1N1CCN(CC(O)COc2cccc3ccccc23)CC1 (stereo not drawn)
inactive: [1] -2% | [2] -2.3% | [3] -6.6%

Cc1[nH]nc(-c2ccc(O)cc2O)c1Oc1ccccc1
inactive: [1] 0.6% | [2] -0.4% | [3] -5.3%
